The values that follow come from PubChem BioAssay (Tox21).

Assay [1] in a line: Caspase-3/7 induction in HepG2 cells by small molecules, qHTS assay (AID 1346978). Also: nearly all actives have a fitted effect of over 15% in size. In outline: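 Wild-type HepG2 cells (2,000/well) were settled 5 h at 37 C, 5% CO2, then exposed to compounds in DMSO for 17 h. Caspase-3/7 activity was read by luminescence 30 min after adding Caspase-Glo 3/7 reagent at room temperature.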
The nature of assay [2]: Caspase-3/7 induction in CHO-K1 cells by small molecules, qHTS cell viability counter screen (AID 1346979). Also: nearly all actives have a fitted effect of over 35% in size. In outline: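 Cytotoxicity counter screen run in parallel with the caspase-3/7 assay: CHO-K1 cells, 16hr compound treatment at 37C, then CellTiter-Fluor for 1hr before fluorescence reading.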
Assay [3] in a line: Caspase-3/7 induction in CHO-K1 cells by small molecules, qHTS assay (AID 1346980). Also: nearly all actives have a fitted effect of over 15% in size. In outline:
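Wild-type cells were seeded at 1,500 per well and settled 5 hr at 37 C, 5% CO2, then exposed to DMSO-dissolved compounds for 17 hr. Caspase-Glo 3/7 reagent was added, and luminescence was read after 30min at room temperature.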
Background: Quantitative high-throughput screening tests each substance at several concentrations.

Assay [4] can be described thus: Caspase-3/7 induction in HepG2 cells by small molecules, qHTS cell viability counter screen (AID 1346981). Also: series mostly up to about 92 µM; nearly all actives have a fitted effect of over 30% in size. In outline: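 Cell viability is measured as a cytotoxicity counter screen alongside the Caspase-Glo 3/7 readout in identical wells. Wild-type HepG2 cells are treated with test compounds for 16 hr at 37 C before CellTiter-Fluor addition and a 1-hr incubation.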

Assay [5] concerns the target Nuclear receptor subfamily 1 group I member 2 (Homo sapiens) (UniProt O75469). The assay can be described thus: Human pregnane X receptor (PXR) small molecule agonists, qHTS assay (AID 1346982). Also: nearly all actives have a fitted effect of over 35% in size. Also: potency is read from the fitted curve at half-maximal effect. In outline:
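Cells: HepG2 stably carrying PXR-Luc. Medium held 5% charcoal-stripped FBS. Compounds in DMSO added after 5 hr plating, incubated 24 hr, then luminescence quantified with ONE-Glo.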

Assay [6] deals with Nuclear receptor subfamily 1 group I member 2 (Rattus norvegicus) (UniProt Q9R1A7). The experiment in a line: Rat pregnane X receptor (rPXR) activation by small molecules, qHTS assay (AID 1346983). Also: nearly all actives have a fitted effect of over 20% in size. The conditions noted are these: rPXR luciferase reporter cells, One-Glo luminescence, 24 h; max activation: hits give high values. In outline: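 Cell-based rPXR luciferase reporter assay, 2,000 cells per well, rested 5hr at 37 C before compound addition in DMSO, then 24 hr at 37 C. One-Glo reagent was added and luminescence read after 30 min at room temperature.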
Nuclear receptor subfamily 1 group I member 2 (Rattus norvegicus), sequence (Q9R1A7 whole entry, looked up): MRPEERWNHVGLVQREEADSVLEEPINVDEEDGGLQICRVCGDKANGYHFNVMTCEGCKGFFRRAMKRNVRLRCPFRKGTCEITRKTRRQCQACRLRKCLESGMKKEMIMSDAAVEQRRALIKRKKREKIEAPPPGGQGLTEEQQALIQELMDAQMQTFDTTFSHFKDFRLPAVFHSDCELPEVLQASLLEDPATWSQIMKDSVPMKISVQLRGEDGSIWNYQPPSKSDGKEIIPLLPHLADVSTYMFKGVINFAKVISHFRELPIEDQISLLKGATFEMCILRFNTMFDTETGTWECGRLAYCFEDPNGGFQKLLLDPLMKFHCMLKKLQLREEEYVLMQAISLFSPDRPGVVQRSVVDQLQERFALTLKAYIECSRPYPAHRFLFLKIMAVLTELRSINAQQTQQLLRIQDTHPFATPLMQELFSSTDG

Assay [7] concerns the target Nuclear receptor subfamily 1 group I member 2 (Homo sapiens) (UniProt O75469). The assay can be described thus: CYP3A4 induction through human pregnane X receptor (PXR) by small molecules, qHTS assay (AID 1346984). Also: nearly all actives have a fitted effect of over 40% in size. In outline: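 Quantitative HTS in DPX-2 cells, i.e. HepG2 transfected with PXR response element and CYP3A4-promoter luciferase. Compounds in DMSO incubated 24hr at 37C; then P450-Glo CYP3A4 substrate, 3uM final, 3hr; One-Glo luminescence.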

The target is the same in assay [8]. The experiment in a line: Human pregnane X receptor (PXR) activation by small molecules, qHTS assay (AID 1346985). Also: nearly all actives have a fitted effect of over 40% in size. In outline:
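DPX-2 cells (HepG2 co-transfected with a PXR response element and a CYP3A4-promoter luciferase construct) were seeded at 2,000 per well, rested 5 hr at 37C, then exposed to DMSO-dissolved compounds for 24 hr. Activation was read as luciferase luminescence.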

Assay [9] deals with Cytochrome P450 2C19 (Homo sapiens) (UniProt P33261). The assay can be described thus: Cytochrome P450 Family 2 Subfamily C Member 19 (CYP2C19) small molecule antagonists: luciferase reporter qHTS assay (AID 1671197). Also: nearly all actives have a fitted effect of over 65% in size. Also: potency is read from the fitted curve at half-maximal effect. As to activity change, negative = inhibition: series mostly up to about 120 µM. In outline:
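P450-Glo CYP2C19 screening system; proluciferin substrate; DMSO compound stocks; 10 min RT preincubation; NADPH regeneration, 1 h at 37C; luciferin detection reagent, 20 min RT; luminescence as RLU.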

In assay [10] the target is Cytochrome P450 1A2 (Homo sapiens) (UniProt P05177). The experiment in a line: Cytochrome P450 Family 1 Subfamily A Member 2 (CYP1A2) small molecule antagonists: luciferase reporter qHTS assay (AID 1671199). Also: nearly all actives have a fitted effect of over 50% in size. Also: potency is read from the fitted curve at half-maximal effect. As to activity change, negative = inhibition: series mostly up to about 120 µM. In outline:
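Compounds were incubated with CYP1A2 and a luminogenic proluciferin substrate for 10 min at room temperature before the reaction was started with NADPH regeneration solution. After 1 h, detection reagent was added and light output, proportional to CYP activity, was recorded.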

Assay [11] concerns the target Voltage-gated inwardly rectifying potassium channel KCNH2 (Homo sapiens) (UniProt Q12809). The experiment in a line: Human Ether-a-go-go-Related Gene (hERG) channel small molecule antagonists: fluorescence cell-based qHTS assay (AID 1671200).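 Also: hERG-expressing U2OS cells given a thallium stimulus after FluxOR II dye loading; series mostly up to about 77 µM; nearly all actives have a fitted effect of over 50% in size.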 In outline:
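Fluorescence at 540 nm emission (480 nm excitation) was recorded kinetically for 2 min at 1-second intervals once the thallium-containing stimulus reached cells previously loaded with FluxOR II dye.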

Assay [12] deals with Cytochrome P450 2D6 (Homo sapiens) (UniProt P10635). The experiment in a line: Cytochrome P450 Family 2 Subfamily D Member 6 (CYP2D6) small molecule antagonists: luciferase reporter qHTS assay (AID 1671196). Also: nearly all actives have a fitted effect of over 50% in size. Also: potency is read from the fitted curve at half-maximal effect. As to activity change, negative = inhibition: series mostly up to about 120 µM. In outline: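 Enzyme and proluciferin substrate were first combined with test chemical for 10 min at room temperature. Adding NADPH regeneration solution started a 1 h reaction, stopped with luciferin detection reagent and read by luminescence 20 min later.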
Cytochrome P450 2D6 (Homo sapiens), sequence (P10635 whole entry, looked up): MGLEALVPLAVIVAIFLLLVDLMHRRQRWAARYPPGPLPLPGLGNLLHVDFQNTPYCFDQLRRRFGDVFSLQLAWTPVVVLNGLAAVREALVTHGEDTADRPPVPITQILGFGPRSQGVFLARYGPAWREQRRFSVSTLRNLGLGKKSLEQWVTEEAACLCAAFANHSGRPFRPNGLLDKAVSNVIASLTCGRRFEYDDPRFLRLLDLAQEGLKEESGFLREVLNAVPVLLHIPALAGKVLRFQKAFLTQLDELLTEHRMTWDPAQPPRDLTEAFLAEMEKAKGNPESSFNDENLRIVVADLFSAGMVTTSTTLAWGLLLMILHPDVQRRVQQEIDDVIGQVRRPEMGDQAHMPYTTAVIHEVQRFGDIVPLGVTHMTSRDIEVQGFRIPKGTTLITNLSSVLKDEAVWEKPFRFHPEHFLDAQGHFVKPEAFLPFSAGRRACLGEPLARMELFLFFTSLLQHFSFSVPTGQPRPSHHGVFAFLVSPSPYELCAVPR

For assay [13], the target named is Cytochrome P450 2C9 (Homo sapiens) (UniProt P11712). The experiment in a line: Cytochrome P450 Family 2 Subfamily C Member 9 (CYP2C9) small molecule antagonists: luciferase reporter qHTS assay (AID 1671198). Also: nearly all actives have a fitted effect of over 50% in size. Also: potency is read from the fitted curve at half-maximal effect. As to activity change, negative = inhibition: series mostly up to about 120 µM. In outline: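 CYP2C9 activity was measured with a P450-Glo proluciferin substrate. Enzyme–substrate mix was held with compound for 10 min at room temperature, then NADPH regeneration solution was added for 1 h at 37C. Luciferin product was read as luminescence.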
Cytochrome P450 2C9 (Homo sapiens), sequence (P11712 whole entry, looked up): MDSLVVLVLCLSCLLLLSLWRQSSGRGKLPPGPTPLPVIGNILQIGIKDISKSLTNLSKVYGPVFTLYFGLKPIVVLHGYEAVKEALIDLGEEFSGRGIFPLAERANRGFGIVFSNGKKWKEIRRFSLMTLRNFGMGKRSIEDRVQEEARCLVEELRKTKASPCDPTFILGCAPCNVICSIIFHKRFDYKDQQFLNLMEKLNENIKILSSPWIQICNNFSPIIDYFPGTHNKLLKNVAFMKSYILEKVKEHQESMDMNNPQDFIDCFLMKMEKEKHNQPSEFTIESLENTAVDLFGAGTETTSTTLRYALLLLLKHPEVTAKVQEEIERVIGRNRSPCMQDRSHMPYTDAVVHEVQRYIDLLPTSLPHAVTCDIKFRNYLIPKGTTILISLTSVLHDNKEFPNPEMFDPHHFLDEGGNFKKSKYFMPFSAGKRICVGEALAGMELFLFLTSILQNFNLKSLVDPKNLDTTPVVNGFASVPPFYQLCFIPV
A general note: A reporter such as luciferase makes a cellular process visible.

For assay [14], the target named is Cytochrome P450 3A4 (Homo sapiens) (UniProt P08684). The assay can be described thus: Cytochrome P450 Family 3 Subfamily A Member 4 (CYP3A4) small molecule antagonists: luciferase reporter qHTS assay (AID 1671201). In outline: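 qHTS, 1536-well. CYP3A4 + proluciferin substrate, cpd 10 min RT → NADPH regen 1 h RT → detection reagent 20 min → luminescence (RLU). Ketoconazole positive control.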
Cytochrome P450 3A4 (Homo sapiens), sequence (P08684 whole entry, looked up): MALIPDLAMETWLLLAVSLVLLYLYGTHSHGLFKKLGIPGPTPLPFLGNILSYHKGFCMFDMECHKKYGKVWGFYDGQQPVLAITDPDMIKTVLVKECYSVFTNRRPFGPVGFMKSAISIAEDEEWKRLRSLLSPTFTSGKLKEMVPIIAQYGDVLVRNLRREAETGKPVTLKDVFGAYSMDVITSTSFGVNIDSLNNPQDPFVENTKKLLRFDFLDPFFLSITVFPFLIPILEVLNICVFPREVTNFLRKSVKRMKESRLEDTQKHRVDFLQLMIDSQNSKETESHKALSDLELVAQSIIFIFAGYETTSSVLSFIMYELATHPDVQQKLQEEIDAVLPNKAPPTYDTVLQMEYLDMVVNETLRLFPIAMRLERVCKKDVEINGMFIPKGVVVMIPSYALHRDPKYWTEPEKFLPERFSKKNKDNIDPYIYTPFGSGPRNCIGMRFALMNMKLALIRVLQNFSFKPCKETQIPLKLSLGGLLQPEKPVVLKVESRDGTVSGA

Unmarked numbers belong to inactive results. Records with an inconclusive call do not appear. Calls of active or inactive are those of the source. Calls follow the shape of the dose curve; as a rule, active = well fitted curve in the direction sought with a large enough effect in the repeat runs; inconclusive = weak or mixed curves; inactive = no such curve, though single readings can be large; an effect the other way counts as inactive or inconclusive.
% is scaled to controls: 0 for no effect and ±100 for the full control effect.

Voltage-gated inwardly rectifying potassium channel KCNH2 (Homo sapiens), sequence (Q12809 whole entry, looked up): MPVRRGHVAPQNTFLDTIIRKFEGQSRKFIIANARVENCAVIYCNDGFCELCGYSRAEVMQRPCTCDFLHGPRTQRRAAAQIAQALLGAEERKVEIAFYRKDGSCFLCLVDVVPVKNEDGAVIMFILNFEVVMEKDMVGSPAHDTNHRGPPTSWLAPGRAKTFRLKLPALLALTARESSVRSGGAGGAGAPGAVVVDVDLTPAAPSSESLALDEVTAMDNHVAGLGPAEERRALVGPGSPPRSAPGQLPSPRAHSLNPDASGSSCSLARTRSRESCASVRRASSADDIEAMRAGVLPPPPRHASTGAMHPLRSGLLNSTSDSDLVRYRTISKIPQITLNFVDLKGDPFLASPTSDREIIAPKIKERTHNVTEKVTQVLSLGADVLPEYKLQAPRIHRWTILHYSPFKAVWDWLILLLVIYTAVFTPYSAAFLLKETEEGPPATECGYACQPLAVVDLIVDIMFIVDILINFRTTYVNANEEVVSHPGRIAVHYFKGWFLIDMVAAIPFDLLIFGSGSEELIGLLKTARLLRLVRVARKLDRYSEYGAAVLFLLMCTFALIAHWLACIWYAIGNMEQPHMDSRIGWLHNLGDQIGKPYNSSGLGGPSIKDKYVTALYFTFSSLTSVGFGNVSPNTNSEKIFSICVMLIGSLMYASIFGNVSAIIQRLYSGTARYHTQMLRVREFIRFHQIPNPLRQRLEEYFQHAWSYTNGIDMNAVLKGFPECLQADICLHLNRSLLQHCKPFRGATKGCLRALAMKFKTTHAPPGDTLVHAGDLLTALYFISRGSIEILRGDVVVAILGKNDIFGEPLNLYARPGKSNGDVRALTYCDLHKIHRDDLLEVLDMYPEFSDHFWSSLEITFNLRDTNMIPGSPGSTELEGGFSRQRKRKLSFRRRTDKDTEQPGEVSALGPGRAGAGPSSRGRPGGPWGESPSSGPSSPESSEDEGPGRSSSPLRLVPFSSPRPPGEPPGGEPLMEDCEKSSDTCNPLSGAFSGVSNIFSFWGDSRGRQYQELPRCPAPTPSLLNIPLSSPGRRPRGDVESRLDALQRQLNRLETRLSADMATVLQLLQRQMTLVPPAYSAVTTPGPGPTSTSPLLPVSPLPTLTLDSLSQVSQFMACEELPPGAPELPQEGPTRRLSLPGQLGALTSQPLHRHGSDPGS
Cytochrome P450 1A2 (Homo sapiens), sequence (P05177 whole entry, looked up): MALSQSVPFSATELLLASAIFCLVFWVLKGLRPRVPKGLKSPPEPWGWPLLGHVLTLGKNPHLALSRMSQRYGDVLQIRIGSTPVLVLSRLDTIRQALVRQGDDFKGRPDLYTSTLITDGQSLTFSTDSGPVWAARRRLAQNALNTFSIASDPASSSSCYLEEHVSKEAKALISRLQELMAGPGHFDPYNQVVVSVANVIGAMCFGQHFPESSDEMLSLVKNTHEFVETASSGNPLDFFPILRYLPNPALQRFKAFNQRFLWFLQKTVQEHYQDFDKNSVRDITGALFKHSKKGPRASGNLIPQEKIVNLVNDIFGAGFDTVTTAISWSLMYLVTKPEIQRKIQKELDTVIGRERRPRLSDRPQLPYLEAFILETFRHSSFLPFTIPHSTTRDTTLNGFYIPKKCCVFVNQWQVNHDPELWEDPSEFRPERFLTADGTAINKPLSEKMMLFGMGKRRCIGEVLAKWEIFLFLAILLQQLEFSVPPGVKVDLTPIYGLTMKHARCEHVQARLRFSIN
Cytochrome P450 2C19 (Homo sapiens), sequence (P33261 whole entry, looked up): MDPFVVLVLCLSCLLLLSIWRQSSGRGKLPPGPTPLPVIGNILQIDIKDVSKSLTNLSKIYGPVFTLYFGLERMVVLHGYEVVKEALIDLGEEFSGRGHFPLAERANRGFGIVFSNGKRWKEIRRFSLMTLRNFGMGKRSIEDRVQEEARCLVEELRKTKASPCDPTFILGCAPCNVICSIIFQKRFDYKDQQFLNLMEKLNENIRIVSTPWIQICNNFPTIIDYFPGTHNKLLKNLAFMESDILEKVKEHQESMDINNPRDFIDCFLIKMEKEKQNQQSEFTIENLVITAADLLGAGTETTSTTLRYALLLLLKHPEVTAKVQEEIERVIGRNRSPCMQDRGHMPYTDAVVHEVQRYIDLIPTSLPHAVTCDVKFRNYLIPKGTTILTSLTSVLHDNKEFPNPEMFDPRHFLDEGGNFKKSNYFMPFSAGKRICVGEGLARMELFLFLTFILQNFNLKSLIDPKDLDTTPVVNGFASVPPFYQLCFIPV
Nuclear receptor subfamily 1 group I member 2 (Homo sapiens), sequence (O75469 whole entry, looked up): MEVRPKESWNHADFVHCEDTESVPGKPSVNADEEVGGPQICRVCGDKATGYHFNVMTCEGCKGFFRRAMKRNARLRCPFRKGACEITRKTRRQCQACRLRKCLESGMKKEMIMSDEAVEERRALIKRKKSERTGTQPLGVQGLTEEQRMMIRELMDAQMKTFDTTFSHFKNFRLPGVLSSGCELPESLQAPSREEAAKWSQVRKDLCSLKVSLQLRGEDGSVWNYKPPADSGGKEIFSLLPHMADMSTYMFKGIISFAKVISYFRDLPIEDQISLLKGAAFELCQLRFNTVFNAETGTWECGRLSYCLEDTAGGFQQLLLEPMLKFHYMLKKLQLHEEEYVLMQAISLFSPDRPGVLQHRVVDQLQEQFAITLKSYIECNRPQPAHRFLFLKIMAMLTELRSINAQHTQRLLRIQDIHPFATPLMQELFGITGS

`CCCCc1nc(Cl)c(CO)n1Cc1ccc(-c2ccccc2-c2nn[nH]n2)cc1`: the compound was called inactive in assay [1] and in assay [3]. The Potency entry in assay [2], in assay [4], in [5], in assay [7], in [8] and in assay [9] was “inactive” in each case. Also, the Potency result in assay [10] and in assay [11] was “inactive” each time. Besides, the max activation in assay [6] is -3.95%.

As to `CC(C)COC(=O)c1ccc(N)cc1`, the compound was classed as inactive in assay [1] and in assay [3]. The Potency entry in assay [2], in assay [4], in [7], in assay [8], in assay [12] and in assay [11] was “inactive” throughout. The Potency in [5] was 21.1 µM (active); in assay [9], 21.9 µM (active); in [13] it was 13.8 µM (active); in assay [10], 6.92 µM (active). Further, the max activation in assay [6] was 0.562%.

On to `CC(=O)NC(=O)c1ccccc1O`, for which the result in assay [1] and in assay [3] was inactive. The Potency entry in assay [2], in [4], in assay [5], in [7], in assay [8] and in assay [12] was “inactive” in each case. The Potency entry in assay [9], in assay [11] and in [14] was “inactive” in each case. In addition, the max activation in [6] was -2.9%.

For `CC(C)CC(C)(N)C#N` (stereo not given), the outcome in assay [1] and in assay [3] was inactive. For the same compound, the Potency result in assay [2], in assay [4], in assay [5], in assay [12], in assay [9] and in assay [13] was “inactive” each time. In addition, the Potency result in [10], in assay [11] and in assay [14] was “inactive” each time.

Consider `COc1cccc(OC)c1C(=O)N[C@@H]1C(=O)N2[C@@H]1SC(C)(C)[C@@H]2C(=O)O`, for which the result in assay [1] and in assay [3] was inactive. Also, the Potency result in assay [2], in [4], in assay [5], in assay [7], in assay [8] and in [12] was “inactive” throughout. Also, the Potency entry in assay [9], in [13], in [10] and in assay [14] was “inactive” in each case. Further, the max activation in assay [6] was -1.79%.

Take `Nc1ccccn1`: the outcome in [1] and in assay [3] was inactive. Besides, the Potency result in assay [2] and in [4] was “inactive” throughout.

For the compound `CC(CO)(CO)[N+](=O)[O-]`, the compound was called inactive in assay [1] and in assay [3]. Further, the Potency result in assay [2], in [4], in assay [5], in assay [12], in assay [9] and in assay [13] was “inactive” each time. Moreover, the Potency result in [10], in assay [11] and in [14] was “inactive” in each case.

As for `CCN[C@@H]1C[C@H](N)[C@@H](OC2OC(CN)=CCC2N)[C@H](O)[C@H]1O[C@H]1OC[C@](C)(O)[C@H](NC)[C@H]1O` (stereo not given in full), in assay [1], the caspase activation was 0.0658% [at 0.349 µM]. The activity change, negative = cytotoxicity was 2.16% [at 0.349 µM] in assay [2] and 3.51% [at 0.349 µM] in assay [4]. The caspase-3/7 activation in assay [3] was -0.394% [at 0.349 µM]. Moreover, in [5], the activation is -3.06% [at 0.349 µM]. Also, the max activation in [6] is -4.25%. Moreover, the Potency entry in [7] and in assay [8] was “inactive” in each case. For the same compound, the activity change, negative = inhibition in [11] was -0.868% [at 0.29 µM].

Turning to `Cc1ccccc1N=C(N)N=C(N)N`, the result in [1] and in assay [3] was inactive. Besides, the Potency entry in assay [2], in [4], in assay [5], in assay [9], in [13] and in [10] was “inactive” throughout. The Potency entry in [11] and in [14] was “inactive” in each case. For the same compound, the Potency in assay [12] is 7.96 µM (active).
